Data published in PubChem BioAssay (NCATS).
Results filed as inconclusive are left out. Active and inactive are the calls of the source. Unless noted, the call rests on the fitted dose curve; in most records, active means well fitted curve in the direction sought with a large enough effect; inconclusive means small, poorly fitted or top-dose-only effect, or another doubt; inactive means no such curve, though single readings can be large; an effect the other way counts as inactive or inconclusive.

What was measured:
[1] = target: Arylsulfatase A (Homo sapiens) (UniProt P15289); experiment: qHTS screen for enhancers of Arylsulfatase A (ASA1): LOPAC Validation Assay (AID 720538); settings: ASA enzyme activity, LOPAC qHTS enhancer assay; series mostly up to 57.5 µM
Procedure, shortened: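 First, ASA-I179S fibroblasts from an MLD patient adhered for 6 hrs. Next, compounds were added for 48h. Then pNCS substrate (0.5mM final) with lysis buffer reacted 14h at room temperature before NaOH stop and fluorescence measurement.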

[2] = qHTS for compounds that reverse cellular toxicity of Amyloid beta (A-beta) peptide in yeast: LOPAC Validation Assay (AID 720559); settings: yeast expressing A-beta; Potency: rescue of growth toxicity; series mostly up to 46.1 µM
Procedure, shortened: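 Activity is expressed relative to DMSO and an equimolar ferric chloride/clioquinol mix. Compounds were pinned into medium with A-beta-expressing yeast, grown 48 hr at 30 C, then read by absorbance at 600 nm.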

[3] = qHTS for Activators of Parkin Expression: LOPAC Validation Assay (NLuc Reporter) (AID 720572); settings: Parkin promoter NanoLuc reporter cells, luminescence; series mostly up to 46.1 µM
Procedure, shortened: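 Compound effects on Parkin promoter activity were measured as NanoLuc luminescence after 24 h at 37 C. The neuronal reporter line also carried FLuc, which was read first. LOPAC compounds were tested at 7 concentrations, with normalization to DMSO (0%) and positive control (100%).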

[4] = qHTS for Activators of Parkin Expression: LOPAC Validation Assay (FLuc Reporter) (AID 720573); settings: Cell line, PRKN promoter firefly luciferase reporter; series mostly up to 46.1 µM
Procedure, shortened: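 A neuronal cell line harbouring FLuc and NLuc reporters behind the Parkin promoter was exposed to compounds for 24 h. Firefly luciferase signal, measured after 10 min with detection reagent, was scaled to DMSO and positive-control wells.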

[5] = target: T1, Hexokinase-4 (Homo sapiens) + Glucokinase regulatory protein (Homo sapiens) (UniProt P35557+Q14397); experiment: qHTS assay for inhibitors of recombinant human GCK-GKRP interaction: Diaphorase-coupled assay (AID 743205); settings: G6PDH/diaphorase resorufin fluorescence; series mostly up to 57.5 µM
Procedure, shortened: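 Inhibitors of the GCK–GKRP complex relieve GKRP suppression of GCK, detected through a G6PDH–diaphorase cascade reducing resazurin. Human GST-GCK and FLAG-GKRP are used at 10 nM with 5 mM glucose and 0.4 mM ATP.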

[6] = target: T1, Hexokinase-4 (Homo sapiens) + Glucokinase regulatory protein (Homo sapiens); experiment: qHTS assay for inhibitors of recombinant human GCK-GKRP interaction: ADP-Glo assay (AID 743206); settings: ADP-Glo luminescence, 60 min; series mostly up to 76.9 µM
Procedure, shortened: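 Pin-transferred compounds meet a 15 nM GST-GCK/15 nM FLAG-GKRP/2 uM S6P mix (dispense concentrations). ATP is then added to 0.4 mM final with 5 mM glucose, and the reaction runs 60 min at room temperature. ADP is quantified luminescently.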

[7] = target: T1, Hexokinase-4 (Homo sapiens) + Glucokinase regulatory protein (Homo sapiens); experiment: qHTS assay for inhibitors of recombinant human GCK-GKRP interaction: HTRF assay (AID 743207); settings: recombinant GCK-GKRP HTRF binding, 60 min, with sorbitol-6-phosphate; series mostly up to 57.5 µM
Procedure, shortened: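 Steps: dispense GCK–GKRP complex (5 nM each, GST- and FLAG-tagged) with 2 uM S6P; pin in compounds; add XL665/Eu-cryptate-labelled antibodies; incubate 60 min at room temperature; read time-resolved FRET at 665 and 615 nm.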

[8] = qHTS assay for small molecule agonists of the antioxidant response element (ARE) signaling pathway measured by Nrf2-dependant transcriptional activity (AID 720636; active means well fitted curve in the direction sought with a large enough effect in the repeat runs; an effect the other way counts as inactive or inconclusive;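 further: HepG2 cells with an ARE-driven luciferase reporter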); settings: ARE-luc HepG2, Nrf2 luciferase reporter, 16 h; series mostly up to 92.4 µM
Procedure, shortened: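 Attachment 6 hr at 37 C, then compound versus DMSO vehicle for 16 hr in ARE-luc HepG2 cells (1% dialyzed FBS); luminescence recorded 30 min after ONE-Glo addition at room temperature.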

Measured: Potency

Sequence of Arylsulfatase A (Homo sapiens) (P15289 whole entry, looked up): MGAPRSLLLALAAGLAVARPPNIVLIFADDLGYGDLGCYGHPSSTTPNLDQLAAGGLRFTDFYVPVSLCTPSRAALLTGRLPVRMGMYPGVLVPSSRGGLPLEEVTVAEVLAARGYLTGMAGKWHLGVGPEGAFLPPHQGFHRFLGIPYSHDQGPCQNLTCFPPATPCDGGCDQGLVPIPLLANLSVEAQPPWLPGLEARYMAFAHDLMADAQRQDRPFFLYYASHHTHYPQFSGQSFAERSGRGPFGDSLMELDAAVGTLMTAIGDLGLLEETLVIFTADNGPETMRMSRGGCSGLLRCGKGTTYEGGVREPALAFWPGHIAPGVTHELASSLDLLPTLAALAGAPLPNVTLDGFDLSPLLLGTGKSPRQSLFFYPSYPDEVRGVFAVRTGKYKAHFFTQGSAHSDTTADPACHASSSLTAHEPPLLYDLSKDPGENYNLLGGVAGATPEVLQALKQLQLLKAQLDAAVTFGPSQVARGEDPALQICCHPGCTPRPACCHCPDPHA
T1 sequence (P35557 whole entry, looked up): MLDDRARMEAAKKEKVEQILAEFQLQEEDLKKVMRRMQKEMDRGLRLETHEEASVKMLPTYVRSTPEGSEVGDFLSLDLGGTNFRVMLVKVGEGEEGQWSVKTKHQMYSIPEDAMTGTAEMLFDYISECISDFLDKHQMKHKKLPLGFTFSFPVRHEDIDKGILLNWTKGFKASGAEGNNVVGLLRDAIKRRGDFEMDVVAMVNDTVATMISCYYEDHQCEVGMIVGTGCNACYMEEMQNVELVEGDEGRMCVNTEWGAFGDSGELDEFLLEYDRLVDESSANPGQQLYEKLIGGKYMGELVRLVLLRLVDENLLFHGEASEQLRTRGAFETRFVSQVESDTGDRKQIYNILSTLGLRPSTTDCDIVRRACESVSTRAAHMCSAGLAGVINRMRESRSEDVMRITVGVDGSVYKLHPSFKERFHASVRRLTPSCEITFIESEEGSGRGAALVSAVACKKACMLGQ
T1 sequence (Q14397 whole entry, looked up): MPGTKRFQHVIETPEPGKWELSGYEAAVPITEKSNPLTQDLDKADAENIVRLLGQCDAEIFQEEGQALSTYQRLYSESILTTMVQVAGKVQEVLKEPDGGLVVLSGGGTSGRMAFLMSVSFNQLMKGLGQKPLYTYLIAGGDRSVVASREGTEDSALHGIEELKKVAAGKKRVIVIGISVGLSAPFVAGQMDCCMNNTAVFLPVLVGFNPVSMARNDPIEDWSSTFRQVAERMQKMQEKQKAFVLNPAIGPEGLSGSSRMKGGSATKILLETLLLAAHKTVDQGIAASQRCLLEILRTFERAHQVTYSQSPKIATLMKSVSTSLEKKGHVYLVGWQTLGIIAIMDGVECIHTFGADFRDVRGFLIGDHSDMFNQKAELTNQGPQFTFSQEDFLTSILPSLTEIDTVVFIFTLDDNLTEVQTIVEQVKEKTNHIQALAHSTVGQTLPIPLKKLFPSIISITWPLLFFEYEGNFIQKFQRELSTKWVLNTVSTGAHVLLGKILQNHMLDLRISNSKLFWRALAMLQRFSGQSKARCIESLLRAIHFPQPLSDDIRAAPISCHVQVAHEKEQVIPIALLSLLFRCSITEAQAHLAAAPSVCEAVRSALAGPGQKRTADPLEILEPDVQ

CSc1ccccc1N1CCN(CCCCCC(=O)NC2CCCc3ccccc32)CC1 (stereo unspecified)
not listed: [8]
inactive: all other assays above

C[C@@H](CN1CCC(Cc2ccccc2)CC1)[C@@H](O)c1ccc(O)cc1
not listed: [8]
inactive: all other assays above

CC(C)NC[C@@H](O)c1ccc(O)c(O)c1
not listed: [8]
inactive: all other assays above

COc1cc(SC)ccc1C(=O)N1CCC(Cc2ccccc2)CC1
not listed: [8]
inactive: all other assays above

CCCCCCCCCCCCCCCC(=O)OC(CC(=O)O)C[N+](C)(C)C (stereo unspecified)
not listed: [8]
inactive: all other assays above

CC(C)NC[C@H](O)COc1cccc2[nH]ccc12
inactive: [1] | [2] | [3]

Nc1nc(SCc2ccc([N+](=O)[O-])cc2)c2ncn([C@@H]3O[C@H](CO)[C@@H](O)[C@H]3O)c2n1
not listed: [6] | [8]
inactive: all other assays above

COc1cc2nc(N3CCN(C(=O)OCc4ccccc4)C(C(=O)NC(C)(C)C)C3)nc(N)c2cc1OC (stereo unspecified)
not listed: [8]
inactive: all other assays above

Cc1ccccc1CNc1ncnc2c1ncn2C1OC(CO)C(O)C1O (stereo unspecified)
not listed: [8]
inactive: all other assays above

CC(C)NCC(O)COc1cccc2ccccc12 (stereo unspecified)
inactive: all assays above
